In the supplement of paper PMC10338343:
± gives the standard deviation. Over roughly 8,200 sequences, “pre-steady-state target cleavage rate” has its median near 0.024; the highest 2% begin near 1.3. Only a selection was taken, and the highest values are over-represented in it overall.

Tested on: MIWI (PIWIL1) piRISC loaded with L1MC piRNA (30 nt)
Assay: pre-steady-state target cleavage rate (min^-1); MIWI and MILI are mouse PIWI proteins and EfPiwi is from a freshwater sponge; tags in brackets are library labels; higher = faster piRNA-guided slicing of the target
Details: guide: L1MC piRNA 5'p-UAACUAAAUACUAUGCAAGCUGUAGGUCCU
Summary of the method: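 Using HEPES–potassium acetate buffer at 33 °C, 1 nM active affinity-purified piRISC with a single synthetic guide was mixed with 0.1 nM transcribed, DNA-blocked target RNA library for 0–8 or 0–960 min, with or without 500 nM GTSF1 partner protein. Uncleaved targets were sequenced and normalised to depth and to weakly complementary targets, and three trials were pooled with k3 capped at 0.0001 min^-1. A burst-and-steady-state fit gave the pre-steady-state cleavage rate.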

[1] = auxiliary factor: 500 nM mouse GTSF1
[2] = auxiliary factor: none (no GTSF1)

## AGGACCUACAGCUUGCAUGUAUUUAGUUA
[1]
  pre-steady-state target cleavage rate: 0.485 ± 0.048
[2]
  pre-steady-state target cleavage rate: 0.00718 ± 0.0034

## UCCAGCUACAGCUUGCAUAGUUUUUAGUUA
[1]
  pre-steady-state target cleavage rate: 0.253 ± 0.026
[2]
  pre-steady-state target cleavage rate: 0.0203 ± 0.0032

## UCCUGGAUGAGCUUGCAUAGUAUAUUGUUA
[1]
  pre-steady-state target cleavage rate: 0.165 ± 0.021
[2]
  pre-steady-state target cleavage rate: 0.0157 ± 0.004

## UCCUGGAUGUGCAUGCAUUGUAUUUAGUUA
[1]
  pre-steady-state target cleavage rate: 0.00495 ± 0.0033

## UCCUCCAACAGCUUGCAUAGUAUUUAGAUA
[1]
  pre-steady-state target cleavage rate: 0.491 ± 0.042
[2]
  pre-steady-state target cleavage rate: 0.0201 ± 0.0048

## UCCUGGAUGUGCUUGCAUGGUAUUUAGUUA
[1]
  pre-steady-state target cleavage rate: 0.209 ± 0.02
[2]
  pre-steady-state target cleavage rate: 0.0348 ± 0.0072

## UCGACCUACAGCUUCGCAUAGUAUUUAGUUA
[1]
  pre-steady-state target cleavage rate: 1.33 ± 0.07
[2]
  pre-steady-state target cleavage rate: 0.0168 ± 0.004

## UCCUGGAUCAGCUUGCAUCGUAUUUAGUUA
[1]
  pre-steady-state target cleavage rate: 0.327 ± 0.02
[2]
  pre-steady-state target cleavage rate: 0.032 ± 0.0077

## UCCUCCUACAGCUCUGCAUAGUAUUUAGUUA
[1]
  pre-steady-state target cleavage rate: 1.03 ± 0.044
[2]
  pre-steady-state target cleavage rate: 0.0182 ± 0.0041

## UCGACCAACAGCUUGCAUAGUAUUUAGUAA
[1]
  pre-steady-state target cleavage rate: 1.2 ± 0.065
[2]
  pre-steady-state target cleavage rate: 0.0413 ± 0.0084

## UGGACCUACAGCUUGCAAUGUAUUUACAAA
[1]
  pre-steady-state target cleavage rate: 0.0217 ± 0.0068

## ACCUCCUACAGCUUGCAUAGUAUUUAGAAA
[1]
  pre-steady-state target cleavage rate: 0.54 ± 0.061
[2]
  pre-steady-state target cleavage rate: 0.00602 ± 0.0029

## UGGACCUACAGCUUGCAUAGUAUUUAGUUUA
[1]
  pre-steady-state target cleavage rate: 1.56 ± 0.086
[2]
  pre-steady-state target cleavage rate: 0.075 ± 0.014

## UGGACCUACAGCUUGGAUAGUAUUUAGAUA
[1]
  pre-steady-state target cleavage rate: 0.427 ± 0.05
[2]
  pre-steady-state target cleavage rate: 0.0235 ± 0.0046

## UCCUGCUACAGCGUGCAUAGUAUUUAGUUA
[1]
  pre-steady-state target cleavage rate: 1.27 ± 0.074
[2]
  pre-steady-state target cleavage rate: 0.0183 ± 0.005

## UCCUGGAUGUCCUUGCAUAGUUUUUACUUA
[1]
  pre-steady-state target cleavage rate: 0.00583 ± 0.0041

## UCCACGUACAGCUUGCAUAGUAUUUAGUUA
[1]
  pre-steady-state target cleavage rate: 1.35 ± 0.047
[2]
  pre-steady-state target cleavage rate: 0.0658 ± 0.0097

## UGGACCUACAGCUUCCAUAGUAAUUAGUUA
[1]
  pre-steady-state target cleavage rate: 0.0113 ± 0.0031

## UCCUCCUACAGCUUGCAUAGCUAUUUAGUUA
[1]
  pre-steady-state target cleavage rate: 0.0221 ± 0.01

## UGGACGCUACAGCUUGCAUAGUAUUUAGUUA
[1]
  pre-steady-state target cleavage rate: 1.15 ± 0.076
[2]
  pre-steady-state target cleavage rate: 0.0759 ± 0.013

## UGGACCUACAGCAAGCAUAGUAUUUAGAAA
[1]
  pre-steady-state target cleavage rate: 0.271 ± 0.031

## UCCUCGUACAGCUUGCAUAGUAUUUAGAAA
[1]
  pre-steady-state target cleavage rate: 0.363 ± 0.029
[2]
  pre-steady-state target cleavage rate: 0.00538 ± 0.0021

## AGGACCUACAGCUCUGCAUAGUAUUUAGUUA
[1]
  pre-steady-state target cleavage rate: 1.56 ± 0.1
[2]
  pre-steady-state target cleavage rate: 0.0543 ± 0.014

## UCGACGAUCAGCUUGCAUAGUAUUUAGAAA
[1]
  pre-steady-state target cleavage rate: 0.494 ± 0.05
[2]
  pre-steady-state target cleavage rate: 0.0104 ± 0.0033

## UCGACGUACAGCUUGCAUAGUAUUUAGUUA
[1]
  pre-steady-state target cleavage rate: 1.56 ± 0.046
[2]
  pre-steady-state target cleavage rate: 0.0711 ± 0.011

## UCCUGGAACAGCAUGCAUAGUAUUUACUUA
[1]
  pre-steady-state target cleavage rate: 0.446 ± 0.045
[2]
  pre-steady-state target cleavage rate: 0.0279 ± 0.0094

## UCCUCCUUCAGCUUGGAUAGUAUUUAGUUA
[1]
  pre-steady-state target cleavage rate: 1.19 ± 0.041
[2]
  pre-steady-state target cleavage rate: 0.0358 ± 0.0057

## UCCUGGAACAGCUUGCUUAGUAAUUAGUUA
[1]
  pre-steady-state target cleavage rate: 0.485 ± 0.041
[2]
  pre-steady-state target cleavage rate: 0.0141 ± 0.0051

## UCCUGCUACAGCUUGCAUAGAAAUUAGUUA
[1]
  pre-steady-state target cleavage rate: 0.2 ± 0.021
[2]
  pre-steady-state target cleavage rate: 0.00609 ± 0.0021

## UCCUCUCUACAGCUUGCAUAGUAUUUAGUUA
[1]
  pre-steady-state target cleavage rate: 0.797 ± 0.038
[2]
  pre-steady-state target cleavage rate: 0.0529 ± 0.0081

## UCCUGGAUCAGCUUGCAUAGUAUAUAGUAA
[1]
  pre-steady-state target cleavage rate: 0.458 ± 0.054
[2]
  pre-steady-state target cleavage rate: 0.0134 ± 0.0052

## UCGACCUUCAGCUUGCAAAGUAUUUAGUUA
[1]
  pre-steady-state target cleavage rate: 1.33 ± 0.045
[2]
  pre-steady-state target cleavage rate: 0.0401 ± 0.0087

## UCCUGGAUGUGCUUGCAAAGUUUUUAGUUA
[1]
  pre-steady-state target cleavage rate: 0.00751 ± 0.0037
[2]
  pre-steady-state target cleavage rate: 0.00575 ± 0.002

## AGGACCUACAGCUUGCAUAGAAUUUUGUUA
[1]
  pre-steady-state target cleavage rate: 0.501 ± 0.047
[2]
  pre-steady-state target cleavage rate: 0.0183 ± 0.0047

## UCCUGCUACAGCUUGCAUAGUUAUUUAGUUA
[1]
  pre-steady-state target cleavage rate: 0.073 ± 0.013
[2]
  pre-steady-state target cleavage rate: 0.00386 ± 0.0025

## UCCACCUUCAGCUUGGAUAGUAUUUAGUUA
[1]
  pre-steady-state target cleavage rate: 1.15 ± 0.033
[2]
  pre-steady-state target cleavage rate: 0.0456 ± 0.0083

## UGGACCUACAGCUUGCAUAGUAUUUAGUA
[1]
  pre-steady-state target cleavage rate: 0.885 ± 0.062
[2]
  pre-steady-state target cleavage rate: 0.0273 ± 0.0069

## UCGACCUACAGCUUACAUAGUAUUUAGUUA
[1]
  pre-steady-state target cleavage rate: 1.59 ± 0.062
[2]
  pre-steady-state target cleavage rate: 0.0382 ± 0.0069

## UCGUCCUACACCUUGCAUAGUAUUUAGUUA
[1]
  pre-steady-state target cleavage rate: 0.986 ± 0.045
[2]
  pre-steady-state target cleavage rate: 0.0586 ± 0.0084

## AGGACCUACAGCUUGCAUAGUAUUAGUUA
[1]
  pre-steady-state target cleavage rate: 0.385 ± 0.053
[2]
  pre-steady-state target cleavage rate: 0.00372 ± 0.003

## UCCUCCUACAGCUUGCAUACUAUUAAGUUA
[1]
  pre-steady-state target cleavage rate: 0.147 ± 0.022
[2]
  pre-steady-state target cleavage rate: 0.00892 ± 0.0014

## UCGACCUACAGCUUGCAUAGUAUUUAGUUUA
[1]
  pre-steady-state target cleavage rate: 1.27 ± 0.058
[2]
  pre-steady-state target cleavage rate: 0.0631 ± 0.0099

## AGGACCUACUGCUUGCAUAGUAUUUAGAUA
[1]
  pre-steady-state target cleavage rate: 0.471 ± 0.048
[2]
  pre-steady-state target cleavage rate: 0.0411 ± 0.0086

## UGGACCUACAGCUUGCUUACUAUUUAGUUA
[1]
  pre-steady-state target cleavage rate: 0.493 ± 0.031
[2]
  pre-steady-state target cleavage rate: 0.0127 ± 0.0038

## UCGACUCUACAGCUUGCAUAGUAUUUAGUUA
[1]
  pre-steady-state target cleavage rate: 1.48 ± 0.06
[2]
  pre-steady-state target cleavage rate: 0.0579 ± 0.0096

## UCCUGGAUCAGCUUGCAUAGUAUUUAGUUG [g2:g22:cont:t1G]
[1]
  pre-steady-state target cleavage rate: 1.05 ± 0.12
[2]
  pre-steady-state target cleavage rate: 0.0362 ± 0.0084

## UGGACCUACAGCUUGCAUACUAAUUAGUUA
[1]
  pre-steady-state target cleavage rate: 0.154 ± 0.01
[2]
  pre-steady-state target cleavage rate: 0.00958 ± 0.0024

## UCCUGCUACAGCUUGCCUAGUAUUUAGUUA
[1]
  pre-steady-state target cleavage rate: 0.886 ± 0.057
[2]
  pre-steady-state target cleavage rate: 0.0207 ± 0.0037

## UGCUGCUACAGCUUGCAUAGUAUUUAGUUA
[1]
  pre-steady-state target cleavage rate: 1.55 ± 0.058
[2]
  pre-steady-state target cleavage rate: 0.0595 ± 0.011

## UCCUGGAUGAGCUUGCAUAGUAUUCUAGUUA
[1]
  pre-steady-state target cleavage rate: 0.28 ± 0.036
[2]
  pre-steady-state target cleavage rate: 0.0103 ± 0.0031

## AGGACCUACACCUUGCUUAGUAUUUAGUUA
[1]
  pre-steady-state target cleavage rate: 1.17 ± 0.057
[2]
  pre-steady-state target cleavage rate: 0.046 ± 0.0082

## UCGACGUUCAGCUUGCAUAGUAUUUAGUUA
[1]
  pre-steady-state target cleavage rate: 1.3 ± 0.036
[2]
  pre-steady-state target cleavage rate: 0.0748 ± 0.015

## UCCUGCUACAGCUUGCAUUCUAUUUACAAA
[1]
  pre-steady-state target cleavage rate: 0.0158 ± 0.0068

## UCCACCUACAGCUUCCAUAGAAUUUAGUUA
[1]
  pre-steady-state target cleavage rate: 0.0393 ± 0.015

## AGGACCGACAGCUUGCAUAGUAUUUAGUUA
[1]
  pre-steady-state target cleavage rate: 1.21 ± 0.058
[2]
  pre-steady-state target cleavage rate: 0.0903 ± 0.017

## UCCACCUACAGCUUGCAUAGUAAAAAGAAA
[1]
  pre-steady-state target cleavage rate: 0.102 ± 0.028

## AGGACCUACAGCUUGCUUAGUAUUUAGUAA
[1]
  pre-steady-state target cleavage rate: 0.862 ± 0.079
[2]
  pre-steady-state target cleavage rate: 0.0262 ± 0.0068

## AGGCCCUACAGCUUGCAUAGUAUUUAGUUA
[1]
  pre-steady-state target cleavage rate: 1.15 ± 0.058
[2]
  pre-steady-state target cleavage rate: 0.115 ± 0.018

## UCCUGGUACAGCUUGCAUAGUAUUUAGAUUA
[1]
  pre-steady-state target cleavage rate: 0.179 ± 0.046
[2]
  pre-steady-state target cleavage rate: 0.0165 ± 0.0061

## AGGACCUACAUGCUUGCAUAGUAUUUAGUUA
[1]
  pre-steady-state target cleavage rate: 0.767 ± 0.056
[2]
  pre-steady-state target cleavage rate: 0.0684 ± 0.013

## UCCUGGUACAGCUUGCAUAGUAGUUAGUUA
[1]
  pre-steady-state target cleavage rate: 0.433 ± 0.051
[2]
  pre-steady-state target cleavage rate: 0.0224 ± 0.0045
